In the library only some 3.5% were active in any assay of this set; here they are far more common.
BJeLR lethal: BJeLR cell viability loss. BJeLR (HRASV12) viability, CellTiter-Glo ATP luminescence, 48 h. inhibition, % (no concentration beside the values). actives 0.17% (n = 300,000). AID 1554; in the data active = inhibition above about 50%; inconclusive = no clear call, values can overlap the other calls
BoNT F protease: BoNT F light chain protease inhibition. Multiplex microsphere protease cleavage assay, flow cytometry. inhibition, % at 10 µM. actives 0.22% (n = 360,000); in the data active = inhibition above about 35%, passing the limit was not always enough; inconclusive = no clear call, values can overlap the other calls; also: plate controls were buffer without enzyme for full effect and enzyme alone for no effect
Anthrax LF inh2: anthrax lethal factor protease inhibition; AID 588501; actives 0.12% (n = 360,000); P15917; inhibition, % at 10 µM; multiplex microsphere protease cleavage assay, LF; also: plate controls were buffer without enzyme for full effect and enzyme alone for no effect
Target sequence (P15917 whole entry, looked up): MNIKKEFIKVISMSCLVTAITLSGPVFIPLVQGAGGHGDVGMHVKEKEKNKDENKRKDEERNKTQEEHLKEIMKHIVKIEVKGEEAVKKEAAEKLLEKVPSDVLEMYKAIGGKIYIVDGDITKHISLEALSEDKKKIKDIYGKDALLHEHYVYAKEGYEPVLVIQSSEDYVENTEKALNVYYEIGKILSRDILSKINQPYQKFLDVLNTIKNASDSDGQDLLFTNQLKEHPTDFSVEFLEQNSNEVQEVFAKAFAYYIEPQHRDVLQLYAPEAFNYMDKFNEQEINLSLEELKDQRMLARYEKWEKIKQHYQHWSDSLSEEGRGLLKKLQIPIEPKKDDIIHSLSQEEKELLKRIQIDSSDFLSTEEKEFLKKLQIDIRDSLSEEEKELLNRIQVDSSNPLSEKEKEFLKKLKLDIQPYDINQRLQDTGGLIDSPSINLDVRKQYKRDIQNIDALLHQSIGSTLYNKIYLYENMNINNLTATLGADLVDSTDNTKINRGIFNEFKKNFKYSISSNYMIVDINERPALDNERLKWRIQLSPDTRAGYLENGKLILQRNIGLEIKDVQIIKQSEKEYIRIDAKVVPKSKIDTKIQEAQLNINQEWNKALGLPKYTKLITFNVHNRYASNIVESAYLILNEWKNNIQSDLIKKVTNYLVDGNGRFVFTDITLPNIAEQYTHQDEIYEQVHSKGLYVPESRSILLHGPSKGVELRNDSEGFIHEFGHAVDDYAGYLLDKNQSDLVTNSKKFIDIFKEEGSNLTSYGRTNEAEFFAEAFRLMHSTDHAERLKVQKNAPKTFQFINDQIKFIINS
Autofluor counter: counter-screen for toxin protease inhibitors: compound fluorescence. fluorescence intensity (no concentration beside the values). compound autofluorescence counterscreen, microsphere flow cytometry; stronger effect = higher value. actives 3.1% (n = 360,000); in the data active = fluorescence intensity above about 16000; inconclusive = no clear call, values can overlap the other calls
BoNT-A LC inh2: BoNT A light chain protease inhibition. multiplex microsphere protease substrate cleavage, flow cytometry. inhibition, % at 10 µM. actives 0.17% (n = 360,000). AID 588499; also: plate controls were buffer without enzyme for full effect and enzyme alone for no effect
Numbers without * were called inactive; ? = inconclusive; · = no result given; ! = not active in a repeat. Rule as the data show it, unless noted: active = inhibition above about 30%; inconclusive = no clear call, values can overlap the other calls; inactive = below that.

SMILES | BJeLR lethal | BoNT F protease | Anthrax LF inh2 | Autofluor counter | BoNT-A LC inh2
CN1C(=O)C(=Cc2cn(CC(=O)N3CCCC3)c3ccccc23)C(=O)N(C)C1=O | -3 | 0 | -4 | 4764 | -2
Cc1c(C(=O)N(C)Cc2cccc(F)c2)oc2c(Cl)cccc12 | -5 | 11 | 7 | 3759 | -1
CCCCOc1ccc(C(=O)NC)cc1 | 2 | 0 | -5 | 2541 | 0
Cc1ccc2nc(N3CCN(S(=O)(=O)c4ccc(C)c(Cl)c4)CC3)c(C#N)cc2c1 | -9 | 12 | 13 | 21608* | ?
CCOC(=O)CC(=O)CSc1nc2ccccc2c(=O)n1-c1ccc(C(=O)NCCOC)cc1 | 1 | -1 | -2 | 16847* | -1
CCc1ccc2oc(C(=O)NCc3ccncc3)c(C)c2c1 | -7 | 7 | -11 | 16440* | 10
Cc1ccc(C(=O)CN(C(=O)c2ccc(Cl)c(Cl)c2)N2C(=O)C3CCCCC3C2=O)cc1C (stereo not drawn) | 6 | -3 | 0 | 20975* | ?
CC1(NC(=O)Nc2cccc3ccccc23)CCS(=O)(=O)C1 (stereo not drawn) | 4 | 1 | 2 | 3031 | 0
Clc1cccc(Cl)c1Cn1cc(Br)cn1 | 3 | 3 | -1 | 16279* | 1
CCC(CC)NCc1ccc(OC)cc1OC | -3 | -4 | 2 | 22992* | -1
CCN(CC)S(=O)(=O)c1ccc(C(=O)Nc2c3c(nn2C(C)(C)C)CS(=O)(=O)C3)cc1 | 7 | 0 | -1 | 23143* | 0
CC(C)=C[C@H]1C[C@H](C)[C@H]2CC[C@H](C)c3c(O[C@@H]4OC[C@@H](O)[C@H](O)C4O)c(O)c(C)c1c32 (stereo partly drawn) | · | 1 | 0 | 3878 | 0
O=C(NC1CCCC1)C1c2ccccc2OCC(=O)N1CCCN1CCOCC1 (stereo not drawn) | · | -7 | 5 | 4419 | -2
O=S(=O)(c1cccs1)N1CCN(c2ccc(O)cc2)CC1 | -7 | -8 | 2 | 3507 | 0
CCN(CC)C(=O)c1ccc2nc(-c3ccccc3)c(-c3ccccc3)nc2c1 | -7 | 1 | 2 | 2554 | 0
N#Cc1cc(Cl)c(N2CCOCC2)cc1C#N | 6 | -12 | -2 | 4652 | 0
Cc1cc(C)c(NC(=O)CN2CCN3CCCC3C2)c(C)c1 (stereo not drawn) | 0 | -7 | 0 | 21570*! | 0
COc1ccc(CC(=O)Nc2cc(S(=O)(=O)N3CCOCC3)ccc2N2CCOCC2)cc1OC | · | 2 | -7 | 8146 | 2
COc1ccc(C=C2C(=O)c3ccccc3C2=O)cc1O | -6 | -9 | -9 | 4485 | 0
COc1ccc(-c2nc(CN3CCC(C(=O)NC4CC4)CC3)c(C)o2)cc1OC | 6 | 5 | 3 | 5203 | 0
CCN(CC)S(=O)(=O)c1ccc(C(C)NC(=O)Cc2c[nH]c3ccccc23)cc1 (stereo not drawn) | 3 | 11 | -12 | 3973 | 1
CCC12CC3CC(C1)CC(C(=O)Nc1nn[nH]n1)(C3)C2 | -6 | 2 | -7 | 23265* | ?
Cc1ccc(CNC(=O)Nc2cccc(C)c2)cc1 | 3 | -6 | -3 | 2262 | 0
Cc1ccc(-n2c(O)c(C=NCc3ccccn3)c3ccccc3c2=O)cc1 | -9 | -3 | -2 | 2678 | 0
CCOC(=O)N1CCN(C(=O)CCCn2c(=S)[nH]c3ccc(Br)cc3c2=O)CC1 | 4 | -3 | 0 | 20951* | ?
SMILES | BJeLR lethal | BoNT F protease | Anthrax LF inh2 | Autofluor counter | BoNT-A LC inh2
CCN1Cc2c(/C=C/c3ccccc3)nc3ccc(OC)cc3c2N(c2cccc(Cl)c2)C1 | -7 | -8 | 13 | 4228 | 53*
COc1ccc(OC)c(C2=NOC(C(=O)Nc3cccc(C(C)=O)c3)C2)c1 (stereo not drawn) | 8 | 2 | 0 | 23110* | 0
COc1ccc(-c2cc3nc(C4CCN(C(=O)OC(C)(C)C)CC4)c(C(=O)O)cn3n2)cc1 | 7 | 4 | 0 | 22638* | 1
C[C@H]1CN([C@@H](C)CO)C(=O)CCCn2cc(nn2)CO[C@@H]1CN(C)C(=O)Nc1ccc(N2CCN(C)CC2)cc1 | · | 0 | 2 | 3753 | 0
Cc1ccc(S(=O)(=O)C(CCC(=O)c2ccc(Cl)cc2)C(N)=O)cc1 (stereo not drawn) | -5 | -7 | 1 | 21117* | -4
OC(COCc1cccs1)CN1CCN(c2cccc(C(F)(F)F)c2)CC1 (stereo not drawn) | -5 | 0 | -1 | 2430 | 0
Cc1cccc(OCc2nnc(NC(=O)Cc3cccs3)s2)c1 | -4 | -2 | -2 | 16333* | 0
COn1c(SCc2cccc(Cl)c2)nc2ccccc2c1=O | 2 | -10 | -2 | 17254* | -2
CCNC(=S)NNC(=O)c1cccnc1 | -5 | -17 | -3 | 6606 | -1
O=C(NCc1cccnc1)/C(=C/c1ccc(-c2cccc(C(F)(F)F)c2)o1)NC(=O)c1ccccc1 | 3 | -9 | -2 | 22544* | ?
CCn1nc(C)c(C(=O)Nc2cc(Oc3ccc(Cl)cc3)cc([N+](=O)[O-])c2)c1C | -4 | 2 | 0 | 19896* | 3
CC1CC(=O)N(CC(=O)NCc2ccco2)c2ccccc2S1 (stereo not drawn) | 1 | -3 | -1 | 23847* | -2
CC[C@@]1(O)C(=O)OCc2c1cc1n(c2=O)Cc2cc3c(N)cccc3nc2-1 | 78* | -3 | 8 | 2807 | 0
